Here are results for 30 compounds from PubChem BioAssay (Tox21).

Assay [1] can be described thus: qHTS assay to identify small molecule antagonists of the estrogen related receptor (ERR) signaling pathway from Tox21 library - cell viability counter screen (AID 1224834). Also: nearly all actives have a fitted effect of over 30% in size. Also: potency is read from the fitted curve at half-maximal effect. In outline:
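CellTiter-Fluor fluorescence measured; ERR cells; 17.5 h compound incubation at 37 C; 30 min reagent step.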
(In general: qHTS replaces the single test concentration by a dilution series.)

The target in assay [2] is Luciferin 4-monooxygenase (Photinus pyralis) (UniProt P08659). The assay is described as follows: qHTS assay to identify small molecule inhibitors of firefly luciferase (AID 1224835). Also: nearly all actives have a fitted effect of over 25% in size. Also: potency is read from the fitted curve at half-maximal effect. As to activity change, negative = inhibition: series mostly up to about 120 µM. In outline:
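Quantitative HTS format; KM concentrations of both substrates. Purified P. pyralis FLuc activity quantified from luminescence images.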

Assay [3] can be described thus: qHTS assay to identify small molecule agonists of the constitutive androstane receptor (CAR) signaling pathway - cell viability counter screen (AID 1224836). Also: nearly all actives have a fitted effect of over 45% in size. Also: potency is read from the fitted curve at half-maximal effect. As to viability change, negative = cytotoxic: series mostly up to about 92 µM. The procedure, abridged:
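23 h treatment, 37 C, 5% CO2. Cell line: HepG2 stably expressing hCAR with a CYP2B6-2.2kb construct. Co-treatment: PK11195, 0.75 uM final. Read-out: CellTiter-Fluor fluorescence intensity.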

Assay [4] in a line: qHTS assay to identify small molecule antagonists of the constitutive androstane receptor (CAR) signaling pathway - cell viability counter screen (AID 1224837). Also: nearly all actives have a fitted effect of over 45% in size. Also: potency is read from the fitted curve at half-maximal effect. As to activity change, negative = cytotoxicity: series mostly up to about 92 µM. In outline:
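Using CellTiter-Fluor, viability is scored in HepG2 cells stably carrying hCAR and a 2.2kb CYP2B6 reporter after 23 hr compound exposure across 15 concentrations, with CITCO present at 50 nM.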

Assay [5] is described as follows: qHTS assay to identify small molecule antagonists of the estrogen related receptor signaling pathway with the pleiotropic PPARgamma coactivator (PGC) from Tox21 10K library - cell viability counter screen (AID 1224840; active = well fitted cell-killing curve with a large enough effect in the repeat runs, not every such curve was filed as active; also: nearly all actives have a fitted effect of over 40% in size; also: potency is read from the fitted curve at half-maximal effect). In outline:
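Here the PGC/ERR cells serve as a cytotoxicity control: they are exposed to compounds for 17.5 hours at 37 C, and live-cell signal is quantified using CellTiter-Fluor fluorescence.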

The target in assay [6] is Thyrotropin receptor (Homo sapiens) (UniProt P16473). The assay is described as follows: qHTS assay to identify small molecule agonists of the thyroid stimulating hormone receptor (TSHR) signaling pathway (AID 1224843; calls by dose curve; also: nearly all actives have a fitted effect of over 45% in size; also: potency is read from the fitted curve at half-maximal effect). The procedure, abridged: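 TSHR-expressing HEK293 cells (800 per well) were exposed to compounds for 30 min at room temperature. cAMP was then detected by HTRF competition with cAMP-d2 and anti-cAMP cryptate, read after 1 h at room temperature. Fifteen concentrations, triplicate.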
Thyrotropin receptor (Homo sapiens), sequence (P16473 whole entry, looked up): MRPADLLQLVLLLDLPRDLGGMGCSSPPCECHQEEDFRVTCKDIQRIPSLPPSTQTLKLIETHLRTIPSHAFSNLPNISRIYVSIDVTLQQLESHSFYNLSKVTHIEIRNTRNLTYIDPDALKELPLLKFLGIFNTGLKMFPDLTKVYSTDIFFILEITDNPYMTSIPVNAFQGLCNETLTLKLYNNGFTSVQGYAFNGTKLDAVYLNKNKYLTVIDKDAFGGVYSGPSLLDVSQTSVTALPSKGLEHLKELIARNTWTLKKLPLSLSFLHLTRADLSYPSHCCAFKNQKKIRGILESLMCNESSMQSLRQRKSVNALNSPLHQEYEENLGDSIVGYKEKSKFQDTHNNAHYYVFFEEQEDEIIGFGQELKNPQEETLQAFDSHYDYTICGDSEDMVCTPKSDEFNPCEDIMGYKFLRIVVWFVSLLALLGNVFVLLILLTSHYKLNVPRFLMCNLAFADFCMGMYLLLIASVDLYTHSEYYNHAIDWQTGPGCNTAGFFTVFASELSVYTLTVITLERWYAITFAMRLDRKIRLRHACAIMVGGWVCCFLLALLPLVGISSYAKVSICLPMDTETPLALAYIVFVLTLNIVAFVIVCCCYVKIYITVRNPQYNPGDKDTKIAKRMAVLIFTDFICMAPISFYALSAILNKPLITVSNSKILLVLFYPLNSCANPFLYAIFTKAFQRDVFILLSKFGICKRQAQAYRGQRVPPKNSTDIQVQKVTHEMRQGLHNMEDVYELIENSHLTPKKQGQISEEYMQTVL

The target of assay [7] is Nuclear receptor subfamily 1 group I member 3 (Homo sapiens) (UniProt Q14994). The assay is described as follows: qHTS assay to identify small molecule agonists of the constitutive androstane receptor (CAR) signaling pathway (AID 1224839).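 Also: HepG2 cells stably carrying human CAR and a CYP2B6 luciferase reporter; series mostly up to about 92 µM; nearly all actives have a fitted effect of over 15% in size.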 The procedure, abridged: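 Compounds tested at 15 concentrations on HepG2 cells stably harbouring hCAR and CYP2B6-2.2kb reporter constructs, co-treated with PK11195 (0.75 uM final), 24 h at 37 C; luminescent reporter signal quantified.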
Nuclear receptor subfamily 1 group I member 3 (Homo sapiens), sequence (Q14994 whole entry, looked up): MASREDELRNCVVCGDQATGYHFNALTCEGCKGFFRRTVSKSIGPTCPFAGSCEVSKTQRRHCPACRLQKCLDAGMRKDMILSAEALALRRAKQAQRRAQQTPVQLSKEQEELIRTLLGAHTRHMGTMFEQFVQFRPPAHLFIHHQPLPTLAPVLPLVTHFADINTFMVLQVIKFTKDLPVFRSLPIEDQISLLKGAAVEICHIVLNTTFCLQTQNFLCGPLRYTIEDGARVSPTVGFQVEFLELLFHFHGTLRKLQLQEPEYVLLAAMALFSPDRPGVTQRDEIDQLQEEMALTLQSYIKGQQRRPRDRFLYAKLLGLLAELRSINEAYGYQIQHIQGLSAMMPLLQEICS

Assay [8] is described as follows: qHTS assay to identify small molecule agonists of the estrogen related receptor signaling pathway with the pleiotropic PPARgamma coactivator (PGC) from Tox21 10K library (AID 1224842). Also: nearly all actives have a fitted effect of over 15% in size. The procedure, abridged: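 PGC/ERR reporter cells (NTP line) were seeded 2,000 per well, rested 6 h at 37 C/5% CO2, then pin-dosed with compounds in DMSO for 18 h at 37 C; luciferase read by One-Glo luminescence after 30 min at room temperature.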

Assay [9] can be described thus: qHTS assay to identify small molecule antagonists of the estrogen related receptor signaling pathway with the pleiotropic PPARgamma coactivator (PGC) from Tox21 10K library (AID 1224841; call rule not given here; also: actives are mostly falling curves and most rising ones were filed inactive; nearly all actives have a fitted effect of over 50% in size; also: potency is read from the fitted curve at half-maximal effect; as to activity, negative = inhibition: series mostly up to about 92 µM). In outline:
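Each well held 2,000 PGC/ERR cells, pre-incubated six hours (37 C, 5% CO2). Test substances in DMSO were added by pin tool and left for 18 h at 37 C before luciferase detection by One-Glo.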

The target of assay [10] is Nuclear receptor subfamily 1 group I member 3 (Homo sapiens) (UniProt Q14994). Briefly: qHTS assay to identify small molecule antagonists of the constitutive androstane receptor (CAR) signaling pathway (AID 1224838).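 Also: HepG2 cells stably expressing hCAR with CYP2B6 luciferase reporter stimulated by CITCO; nearly all actives have a fitted effect of over 40% in size.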 The procedure, abridged:
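Reporter luminescence was quantified after 24 h exposure of hCAR/CYP2B6-2.2kb double-stable HepG2 cells to compounds at 15 concentrations in the presence of 50 nM CITCO final.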

Results filed as inconclusive are left out. Unmarked numbers belong to inactive results. Active and inactive are the calls of the source. Unless noted, calls follow the shape of the dose curve; as a rule, active = well fitted curve in the direction sought with a large enough effect in the repeat runs; inconclusive = weak or mixed curves; inactive = no such curve, though single readings can be large; an effect the other way counts as inactive or inconclusive.
% is scaled to controls: 0 for no effect and ±100 for the full control effect.

Luciferin 4-monooxygenase (Photinus pyralis), sequence (P08659 whole entry, looked up): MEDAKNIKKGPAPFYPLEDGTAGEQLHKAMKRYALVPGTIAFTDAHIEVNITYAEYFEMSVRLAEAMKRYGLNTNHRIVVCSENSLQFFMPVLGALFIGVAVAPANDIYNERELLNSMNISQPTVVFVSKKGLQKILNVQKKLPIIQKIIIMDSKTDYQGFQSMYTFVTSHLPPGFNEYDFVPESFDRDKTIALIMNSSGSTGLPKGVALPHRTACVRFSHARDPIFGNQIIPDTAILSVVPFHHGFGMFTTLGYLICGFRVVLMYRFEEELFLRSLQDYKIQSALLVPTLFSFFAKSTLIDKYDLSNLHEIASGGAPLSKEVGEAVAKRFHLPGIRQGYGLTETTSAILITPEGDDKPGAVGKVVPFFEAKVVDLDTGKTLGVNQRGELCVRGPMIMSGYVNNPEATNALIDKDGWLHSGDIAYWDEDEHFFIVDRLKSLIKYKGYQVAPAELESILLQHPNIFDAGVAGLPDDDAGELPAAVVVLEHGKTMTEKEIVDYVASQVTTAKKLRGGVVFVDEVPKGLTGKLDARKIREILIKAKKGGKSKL

With `C[N+](C)(C)CCOC(=O)CCC(=O)OCC[N+](C)(C)C`, the Potency entry in assay [1], in assay [2], in [3], in [4], in assay [5] and in assay [6] was “inactive” throughout.
For `O=C1OC(=O)C2C3C=CC(C3)C12` (stereo unspecified), the Potency entry in [1], in assay [2], in [3], in assay [4] and in assay [5] was “inactive” each time.
As for `Cc1cc(C(=O)O)ccc1[N+](=O)[O-]`, the Potency entry in assay [1], in assay [2], in assay [3], in assay [4], in assay [5] and in assay [6] was “inactive” throughout.
Take `O=C(O)c1ccc(-n2nc(-c3ccccc3O)nc2-c2ccccc2O)cc1`: in assay [1], the Potency is 23.7 µM (active). Moreover, the Potency entry in [2], in assay [3], in [4], in [7], in assay [5] and in assay [8] was “inactive” throughout.
On to `C/C=C/C=C/CO`, for which the Potency entry in [1], in assay [2], in [3], in assay [4], in assay [5] and in assay [6] was “inactive” in each case.
As for `C1CCCNCCC1`, the Potency entry in [1], in assay [2], in [3], in assay [4], in assay [5] and in assay [8] was “inactive” throughout. For the same compound, in [6], the Potency result was “inactive”. Moreover, the Potency in [9] was 4.32 µM (active).
For the compound `COc1ccc2cccc(CCNC(C)=O)c2c1`, the Potency entry in [1], in assay [2], in assay [3], in [4], in [10] and in [5] was “inactive” in each case.
As for `CC[N+](C)(CC)CCOC(=O)C(O)(c1ccccc1)C1CCCCC1` (stereo unspecified), the Potency entry in assay [1], in assay [2], in [3], in [4], in assay [5] and in [8] was “inactive” in each case. In addition, the Potency entry in assay [6] is “inactive”.
As for `CC/C=C\CCOC(=O)CC`, the Potency result in assay [1], in assay [2], in [3], in [4], in assay [5] and in assay [6] was “inactive” each time.
For `C=C(C)C(=O)OCCOCC`, the Potency result in [1], in [2], in assay [3], in assay [4], in assay [10] and in assay [5] was “inactive” each time.
Regarding `C[N+]1(CC2COC(c3ccccc3)(C3CCCCC3)O2)CCCCC1` (stereo unspecified), the Potency result in [1], in assay [2], in assay [3], in [4], in assay [7] and in [5] was “inactive” each time. Besides, the Potency result in assay [6] was “inactive”.
In the case of `NCC(=O)O`, the viability change, negative = cytotoxic in assay [1] was 2.45% [at 19 µM]; in assay [3] it was -11.9% [at 19 µM]; in assay [5], 0.187% [at 19 µM]. Besides, the activity change, negative = inhibition in assay [2] was -0.476% [at 23.6 µM]. The activity change, negative = cytotoxicity in assay [4] was -8.8% [at 19 µM]. Also, the activity, negative = inhibition in assay [10] was -5.57% [at 19 µM]. For the same compound, in [6], the activation is -1.56% [at 19 µM].
With `NC(=O)C(c1ccccc1)(c1ccccc1)[C@@H]1CCN(CCc2ccc3c(c2)CCO3)C1`, the Potency result in assay [1], in [2], in assay [3], in assay [4], in [5] and in [6] was “inactive” throughout.
In the case of `Cc1ccc(C(=O)Oc2ccc(C(O)CNC(C)(C)C)cc2OC(=O)c2ccc(C)cc2)cc1` (stereo unspecified), the Potency entry in assay [1], in assay [2], in [3], in [4] and in assay [5] was “inactive” in each case. Also, the Potency in [6] was 0.0473 µM (active).
For `NS(=O)(=O)c1ccc(N2CCCCS2(=O)=O)cc1`, the Potency result in [1], in assay [2], in [3], in assay [4], in [7] and in assay [5] was “inactive” throughout. For the same compound, the Potency entry in [9], in assay [8] and in assay [6] was “inactive” in each case.
Take `CCCCCC[C@@H](O)C/C=C\CCCCCCCC(=O)OC`: the Potency entry in assay [1], in assay [2], in assay [3], in [4], in [5] and in [8] was “inactive” throughout. In addition, in assay [6], the Potency entry was “inactive”.
In the case of `Cc1ccc(C(C)OC(=O)C2(C)CCC(C(=O)O)C2(C)C)cc1` (stereo unspecified), the Potency result in assay [1], in [2], in assay [3], in assay [4], in [5] and in [6] was “inactive” throughout.
As for `O=C(O)CC(=O)C(=O)O`, the Potency entry in assay [1], in [2], in [3], in assay [4], in [5] and in assay [6] was “inactive” in each case.
Regarding `ClCCOCCOCCCl`, the Potency entry in [1], in assay [2], in [3], in [4], in assay [5] and in [9] was “inactive” throughout. Besides, the Potency result in assay [6] was “inactive”.
Consider `Nc1ccc(N)c2c1C(=O)c1ccccc1C2=O`, for which the Potency in assay [1] was 15.4 µM (active); in assay [2], 17.8 µM (active); in assay [3], 17.2 µM (active); in assay [4] it was 15.4 µM (active); in [5], 19.3 µM (active); in assay [9], 24.3 µM (active). The Potency result in assay [7] and in assay [8] was “inactive” each time.
As for `COc1cc2nc(N3CCN(C(=O)C4COc5ccccc5O4)CC3)nc(N)c2cc1OC` (stereo unspecified), in assay [1], the Potency is 29.8 µM (active). Besides, the Potency entry in assay [2], in assay [3], in assay [4], in assay [10], in assay [7] and in assay [6] was “inactive” each time.
Turning to `COC(C)OC`, the Potency entry in assay [1], in [2], in [3], in assay [4], in assay [5] and in assay [9] was “inactive” in each case. In addition, the Potency result in [8] and in assay [6] was “inactive” each time.
For the compound `CCCCCCCCO[C@@H]1O[C@H](CO)[C@@H](O)[C@H](O)[C@H]1O`, the Potency result in assay [1], in assay [2], in assay [3], in [4], in assay [5] and in assay [6] was “inactive” in each case.
As to `CCOc1ccc(N=Nc2ccc(/C=C/c3ccc(N=Nc4ccc(OCC)cc4)cc3S(=O)(=O)O)c(S(=O)(=O)O)c2)cc1`, the Potency in assay [1] was 24 µM (active); in [3], 24 µM (active); in assay [4], 21.4 µM (active); in assay [5], 47.8 µM (active). Also, the Potency result in assay [2], in assay [7] and in assay [6] was “inactive” throughout.
Regarding `COc1ccc(C(=O)N2CCN(CC(=O)N3CCOCC3)CC2)cc1`, the Potency result in assay [1], in assay [2], in [3], in assay [4], in [5] and in assay [9] was “inactive” throughout. Moreover, the Potency result in assay [6] is “inactive”.
Take `CCOCC(O)COc1ccc(NC(=O)CC[S+](C)C)cc1` (stereo unspecified): the Potency result in [1], in assay [2], in assay [3], in [4], in assay [10] and in [5] was “inactive” each time. In [6], the Potency result is “inactive”.
`c1ccc(C(O[C@H]2CCCN(CCc3ccc4c(c3)OCO4)C2)c2ccccc2)cc1`: the Potency entry in assay [1], in [2], in assay [3], in assay [4], in assay [5] and in assay [6] was “inactive” in each case.
As for `CN1C[C@H]2c3ccccc3Oc3ccc(Cl)cc3[C@@H]2C1`, the Potency result in [1], in assay [2], in assay [3], in assay [4], in assay [10] and in assay [5] was “inactive” throughout. Also, the Potency entry in [8] and in assay [6] was “inactive” in each case.
Regarding `O=C(Nc1ccc(S(=O)(=O)N2CCOCC2)cc1)c1cc(Cl)ccc1NS(=O)(=O)c1ccc(Cl)s1`, the Potency entry in assay [1], in [2], in assay [3], in [4], in [5] and in assay [9] was “inactive” each time. For the same compound, the Potency result in assay [8] and in assay [6] was “inactive” throughout.
`COc1cc(Cl)c(OC)cc1N`: the Potency entry in assay [1], in [2], in assay [3], in assay [4] and in assay [5] was “inactive” throughout.
